Measured values as given in ChEMBL document CHEMBL4513216, “Probing the Open Global Health Chemical Diversity Library for Multistage-Active Starting Points for Next-Generation Antimalarials” (ACS Infect Dis, 2020).
The whole screen tested about 69,000 compounds, of which about 8,600 (12%) showed an effect of 50% or more. Shown is part of a subset that was picked to be rich in strong results.

The compounds below were run on Plasmodium berghei (assay: Screen against P. berghei liver stage (PbLuc), transformed with Luciferase, at 10uM). Conditions: tested at 10 uM.
Type: functional, HepG2

SMILES	INHIBITION
CC1(C)CC(NC(=O)c2cnn(-c3ccccc3F)c2N)CC(C)(C)N1	-33%
Cc1ccc(C(=O)N2CCc3ncc(Cn4cccn4)n3CC2)o1	16.4%
Cc1cccnc1CN1CCN(C(=O)[C@@]23CNC[C@@H]2CN(C)C3)CC1	41.5%
Cc1nc2ccccn2c1CC(=O)N[C@@H]1CC[C@@H](N2CCOCC2)[C@@H]1O	52%
CCN1CCc2c(cccc2NC(=O)N(C)C2CCSC2)C1 (stereo unspecified)	50.8%
O=C(COC1CCCC1)NCCc1nc(-c2ccccn2)cs1	30.8%
CCOC1CCCN(C(=O)c2cnc3c(cnn3C3CCCC3)c2)C1 (stereo unspecified)	24%
CN(C)C(=O)N1Cc2nnn(C)c2C(COCC2CC2)C1 (stereo unspecified)	41.8%
CN(Cc1ccc([S+](C)[O-])cc1)c1ccccn1 (stereo unspecified)	40.5%
OCc1cn(Cc2cccc(C(F)(F)F)c2)nn1	-5.1%
Cn1cc(CNC2CCc3c(ccc(=O)n3C)C2)cn1 (stereo unspecified)	18.6%
COc1ccc2c(c1)CCCN(C(C)C(=O)NC(N)=O)C2 (stereo unspecified)	1.79%
CN(CC(=O)NCC1CCCO1)Cc1nc2c(s1)CCCC2 (stereo unspecified)	57.1%
O=c1c(Cc2ccccc2)c(O)ccn1Cc1cccs1	-23.5%
COC(=O)C1CCN(C(=O)Cn2ccc(-c3ccccc3)n2)CC1	-35%
CC(C)c1nc2n(n1)CC(NCc1cc3ccccc3o1)CC2 (stereo unspecified)	43.2%
O=C(CN1CC(c2nc(-c3ccco3)no2)C1)NCC1CCCO1 (stereo unspecified)	17.7%
Cc1ccc(Cl)cc1N1CCN(CC(=O)NC(C)c2ccco2)CC1 (stereo unspecified)	26.8%
O=C(CSC1CCc2ccccc2NC1=O)Nc1ccc(CCO)cc1 (stereo unspecified)	-10.8%
CCN(CC)C(=O)CSc1nc2nc(C)ccc2o1	-4.76%
COc1ccc(-n2ncc(C(C)NC3Cc4ccccc4C3)c2C)cc1 (stereo unspecified)	63.8%
CN1CCOCC2(CCCN(C(=O)c3ccccc3F)C2)C1 (stereo unspecified)	34.6%
CC(NC(=O)NCc1cccc(F)c1)(C(=O)O)c1ccco1 (stereo unspecified)	4.52%

SMILES	INHIBITION
COc1ccc(CN(Cc2c[nH]cn2)CC2CCCO2)c(OC)c1 (stereo unspecified)	25.6%
COCC(=O)N1C[C@H]2CNC[C@@]2(C(=O)NCc2cc(C)n[nH]2)C1	59.5%
CN(Cc1nnc2ccccn12)C(=O)CC1CCCCC1	10.7%
Cc1cnc2n(c1=O)C(CC(=O)NCc1ccc(Cl)cc1)CS2 (stereo unspecified)	61.2%
CN(Cc1ccn[nH]1)C(=O)CCC(=O)NC1CCCC1	31.2%
O=C(c1ccc(-c2ccc(O)nc2)s1)N1CCCCC1	-69.6%
CN1CCCN(CC(=O)N2CCc3[nH]c(-c4ccccc4)nc3C2)CC1	17.6%
CCc1ccccc1NC(=O)CCc1cnn(C)c1	34.2%
Clc1cc(NCc2ncc[nH]2)nc2[nH]ccc12	-19.8%
CC(C)c1nnc(CN2CCN(CC(O)c3ccccc3)CC2)o1 (stereo unspecified)	36.1%
Nc1nc(CN2CCCCC2Cn2cncn2)nc2ccccc12 (stereo unspecified)	32.9%
O=C(CC(F)(F)F)N1C[C@@H]2CC[C@H]1CN(Cc1ccccc1)C2	-8.47%
Cc1ccc(C(=O)NS(=O)(=O)Cc2ccon2)c(C)c1	12.8%
Cc1ccccc1OCC(=O)N1CC[C@]2(C[C@@H](OCC3CC3)CO2)C1	-0.813%
CN(C)CCO[C@@H]1CC[C@H]2[C@H]1OCCN2C(=O)COc1ccccc1	22.2%
CN(Cc1cc[nH]n1)C(=O)c1cccc(CCC(C)(C)O)c1	34.1%
CC(C)=CCN1CCN(Cc2cc(C)n[nH]2)CC1CCO (stereo unspecified)	26.6%
Cc1ccc(CN2CC[C@H]3C[C@H](C(=O)N4CCCO4)O[C@@H]3C2)o1	38.5%
CCn1cc(S(=O)(=O)N2CCC(C3CCCCN(C)C3=O)CC2)c(C)n1 (stereo unspecified)	37.1%
COc1ccccc1C(C)N1CCN(S(C)(=O)=O)CC1 (stereo unspecified)	51.1%
Cc1nnc(N2CCOC(Cn3cccn3)C2)c(C#N)c1C (stereo unspecified)	17.8%
O=C(NC[C@H]1OC[C@@H](NC2COC2)[C@@H]1O)Nc1ccccc1	12.4%
N#Cc1ccc(CS(=O)(=O)NC(=O)c2ccc(C#N)cc2)cc1	-6.52%

SMILES	INHIBITION
CS(=O)(=O)N1CCN(C(=O)c2cccc(Cl)c2)CC2(CNC(=O)C2)C1 (stereo unspecified)	13.7%
Cc1ncc(CNC2CCc3nc(C(C)C)nn3C2)s1 (stereo unspecified)	24.7%
O=C(C1CC(c2ccccc2)=NO1)N1CCCCc2ccccc21 (stereo unspecified)	-15%
CCN(Cc1cnn(C)c1)C[C@H]1CC[C@@H](Cc2ccc(C#N)cc2)O1	6.33%
Cc1c(CN2CCc3[nH]cnc3C2C(=O)O)[nH]c2ccc(F)cc12 (stereo unspecified)	1.56%
CN(C)Cc1ccnc(C2CCCN2Cc2cccc(F)c2F)n1 (stereo unspecified)	15.9%
Cc1ccc(N2CCO[C@H]3[C@H](OCC(=O)N4CCCC4)CC[C@@H]32)cc1	-2.03%
CC(C)n1c2ccccc2c2c1cc(C(=O)N(C)C)n2S(C)(=O)=O	49.4%
Oc1cc(-c2ccccn2)nc(C2CCN(Cc3ccncc3)CC2)n1	-44.8%
CC(C)OCCOCc1cccc(NC(=O)NCc2ccccn2)c1	0.139%
CCN(CCNC(=O)c1cccc(C)c1C)C1CC1	-16%
Cc1c(F)cc(C(=O)O)cc1S(=O)(=O)Nc1ccccc1	20.265%
O=C(O)CN1CCC(C(F)(F)F)CC1	2.4%
CC(C)c1cc(NC(=O)CN2CCC(C(N)=O)CC2)on1	9.64%
CC(C)N1CCC(Cc2cncc(-c3cc(F)ccc3C(=O)O)n2)C1 (stereo unspecified)	35.2%
c1csc(CN2CCCn3cnc(CN4CCCC4)c3C2)c1	41.6%
CN1CCN(Cc2ccc(Cl)cc2)CC1C(=O)O (stereo unspecified)	17%
CC1CN(CC(=O)NCc2ccccn2)CCN1Cc1nccn1C (stereo unspecified)	-20.19%
Cc1noc(C)c1CC(=O)NCC1(O)CCCN(c2ccccn2)C1 (stereo unspecified)	14.6%
CCCc1nc(CNc2nc(C)nc3oc(C)nc23)cs1	50.8%
CCCc1noc(C2CC(=O)N(Cc3ccccc3)C2)n1 (stereo unspecified)	11.1%
COc1cc(C(=O)NCC2(N(C)C)CCN(C)CC2)c2ccccc2n1	68.4%
CCC1C=CCN1C(=O)c1cc(COc2ccccc2OC)[nH]n1 (stereo unspecified)	-2.39%

SMILES	INHIBITION
CCS(=O)(=O)N1CCc2c(COCCN(C)C)cncc2C1	24%
Cc1noc(C)c1CN1C[C@H](OCC2CC2)[C@H]2COC[C@H]21	-41%
CC(c1ccccc1)N(C)C(=O)CN1CCN(c2cnccn2)CC1 (stereo unspecified)	47.2%
Cc1nc(-c2ccco2)ccc1C(=O)N1CCn2c(C)nnc2C1	-17.6%
CCc1cnc(N)nc1NCCc1ccc(OC)cc1OC	58.05%
NC(=O)c1cn(CC2CC2)c(C2CC2)n1	-2.03%
Cn1cc(CN2CCCC23CCN(C(=O)c2ccsc2)CC3)cn1	-16.1%
COc1ccc(C)cc1-c1[nH]c2ccccc2c1C(=O)O	3.52%
Cn1cc(CN2CCCCC2c2ccc(-c3cnn(C)c3)nc2)cn1 (stereo unspecified)	25.8%
CN(Cc1ccccc1-n1cccn1)c1nc(N)nc2c1CCNCC2	-18%
COc1ccc(-c2cc(C3CCNCC3)ccn2)cc1	23.9%
O=C(O)CC1CN(Cc2ccccc2)CCO1 (stereo unspecified)	22.1%
Cc1ccccc1OC1CCN(C(=O)c2c[nH]c(=O)[nH]c2=O)CC1	60.4%
CCS(=O)(=O)N1CCc2nc(N3CCOCC3)nc(N(C)C)c2CC1	55.6%
Cc1ncc2c(n1)CN(Cc1nc(-c3ccsc3)no1)CC2	21%
O=C(O)CC1COCCN1C(=O)C1(c2ccc(Cl)cc2)CCC1 (stereo unspecified)	1.74%
Cc1ccc(=O)n(CC2(O)CCN(Cc3ccoc3)CC2)n1	-59.9%
O=C(CNC(=O)c1cnccn1)Nc1ncc[nH]1	71.2%
c1ccc2c(c1)CC(N1CCCN(Cc3cccc4nonc34)CC1)C2	49%
Cc1ccc2c(c1)N(C(=O)C1CCCOC1)CCC2 (stereo unspecified)	-27%
CCc1nc(C)c(-c2nccn2CC2CC(=O)N(CC)C2)[nH]1 (stereo unspecified)	55.2%
CC(c1ccco1)N(C(=O)NCc1ccon1)C1CC1 (stereo unspecified)	72.6%
CCS(=O)(=O)N1CCC2(CC1)CC(COC)N(c1ncccn1)C2 (stereo unspecified)	65.6%

SMILES	INHIBITION
O=C1NC2(CCN(Cc3cccs3)CC2)CC1c1ccncc1 (stereo unspecified)	59.1%
CN(Cc1ccc([S+](C)[O-])cc1)c1ccc(C(F)(F)F)cn1 (stereo unspecified)	52.2%
N[C@H]1CN(C(=O)c2ccc(Cl)cc2F)C[C@@H]1C1CC1	25.7%
Cn1cc(N2CCC3(CCN(S(=O)(=O)C4CC4)C3)C2=O)cn1 (stereo unspecified)	15.1%
CCOC(=O)Cn1ccc(O)c(Cc2ccc(Cl)cc2Cl)c1=O	1.95%
CSc1cc2c(cc1NC(=O)NCC(C)(C)C(N)=O)OCCO2	48.5%
CC(=O)N1Cc2ccccc2CC1C(=O)Nc1ccc(C)cn1 (stereo unspecified)	32.7%
CCCn1nc(C)c(C(=O)N(C)[C@@H]2CC[C@@H](N3CCCC3)[C@@H]2O)c1C	32%
CN(C)Cc1nnc(C2CCN(c3ncccn3)CC2)n1C1CC1	-12.1%
Cc1noc(C)c1CN1CCO[C@H]2CN(Cc3cncn3C)C[C@H]21	18.5%
COc1ncc(CN2CCC3(CCNC(=O)CC3)CC2)cn1	39.5%
N#Cc1cccc(CN2CCCC2c2ccc[nH]2)c1 (stereo unspecified)	50.7%
COc1ccc(CN2CCSCC2)c(OC)c1	33.1%
O=C(NC1CCCC1)N1C[C@H]2CN(c3ccccn3)C[C@@]2(C(=O)O)C1	6.27%
O=S(=O)(Cc1ccccc1F)N1CCCC1c1nnc2n1CCCCC2 (stereo unspecified)	20.1%
CCn1c(C2CCCN(Cc3cc(C)cc(C)c3)C2)nn(C)c1=O (stereo unspecified)	-17.8%
Cn1cc(-c2cc(C(F)(F)F)nn2CCC#N)cn1	20.1%
CC(C(=O)Nc1cccc(N2CCCCC2)c1)n1cncn1 (stereo unspecified)	70.7%
O=C(Nc1ccccc1)C1CCCN(c2cc(-n3cncn3)ncn2)C1 (stereo unspecified)	50.2%
